Laboratory results published in PMC7862700, “An all-to-all approach to the identification of sequence-specific readers for epigenetic DNA modifications on cytosine”.

Tests used:
Assay in all cases: DAPPL (digital affinity profiling via proximity ligation, sequencing); 10 mM Tris-HCl pH 7.5, 50 mM NaCl, 1 mM DTT, 4% glycerol, room temperature, 30 min; GST-TFs on glutathione beads, 16-mer random dsDNA library, 0.1% formaldehyde crosslink after washing; high values mean tight binding
FEV = molecular target: T1, FEV (Homo sapiens, UniProt Q99581 1-238); conditions: protein: recombinant; tags: N-terminal GST; dsDNA, one strand shown
T1 sequence: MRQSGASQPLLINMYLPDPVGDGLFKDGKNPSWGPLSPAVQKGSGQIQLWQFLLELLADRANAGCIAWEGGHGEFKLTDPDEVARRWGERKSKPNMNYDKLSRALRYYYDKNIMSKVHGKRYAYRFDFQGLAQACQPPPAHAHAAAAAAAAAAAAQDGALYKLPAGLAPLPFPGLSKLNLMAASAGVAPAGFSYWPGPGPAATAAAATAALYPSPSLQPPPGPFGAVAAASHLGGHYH
Summary of the method: (§1)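 Yeast served to express human transcription factors as GST fusions, which were then captured on glutathione beads and labelled with DNA barcodes. Pooled with a tag-only sample, they were incubated with 200 nmole of a 16-mer random double-stranded DNA library for 30 min at room temperature in Tris/NaCl/DTT/glycerol buffer, washed, crosslinked with 0.1% formaldehyde, ligated by proximity, amplified by PCR and sequenced. Dividing each hexamer's read frequency for a factor by its frequency for the tag-only sample gives the binding signal.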

ETV5 = ETV5 (Homo sapiens, UniProt P41161 1-510); conditions: protein: recombinant; tags: N-terminal GST; dsDNA, one strand shown
Summary of the method: as §1

HSF1 = HSF1 (Homo sapiens, UniProt Q00613 1-529); conditions: protein: recombinant; tags: N-terminal GST; chain copies: 3; dsDNA, one strand shown
Summary of the method: as §1

SPIC = molecular target: T2, SPIC (Homo sapiens, UniProt Q8N5J4 1-248); conditions: protein: recombinant; tags: N-terminal GST; dsDNA, one strand shown
T2 sequence: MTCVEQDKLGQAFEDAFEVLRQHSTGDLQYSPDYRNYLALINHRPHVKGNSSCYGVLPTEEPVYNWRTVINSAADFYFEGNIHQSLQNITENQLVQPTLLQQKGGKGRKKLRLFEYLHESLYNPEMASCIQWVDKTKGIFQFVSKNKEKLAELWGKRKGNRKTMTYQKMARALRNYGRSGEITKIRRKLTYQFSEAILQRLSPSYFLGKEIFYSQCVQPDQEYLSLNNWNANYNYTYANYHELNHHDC
Summary of the method: as §1

ELF4 = ELF4 (Homo sapiens, UniProt Q99607 1-663); conditions: protein: recombinant; tags: N-terminal GST; dsDNA, one strand shown
Summary of the method: as §1

ELK4 = molecular target: T3, ELK4 (Homo sapiens, UniProt P28324-2 1-405); conditions: protein: recombinant; tags: N-terminal GST; dsDNA, one strand shown
T3 sequence: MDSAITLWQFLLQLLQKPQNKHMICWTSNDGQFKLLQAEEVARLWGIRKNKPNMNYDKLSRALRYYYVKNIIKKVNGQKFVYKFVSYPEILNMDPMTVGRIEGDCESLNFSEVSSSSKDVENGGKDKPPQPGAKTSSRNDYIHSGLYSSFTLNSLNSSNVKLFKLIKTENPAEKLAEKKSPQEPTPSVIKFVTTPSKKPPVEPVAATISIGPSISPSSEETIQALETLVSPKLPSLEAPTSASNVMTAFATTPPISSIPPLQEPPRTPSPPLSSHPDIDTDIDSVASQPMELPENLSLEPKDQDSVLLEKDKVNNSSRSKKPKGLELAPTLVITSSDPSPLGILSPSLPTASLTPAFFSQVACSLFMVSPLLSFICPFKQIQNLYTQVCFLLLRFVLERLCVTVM
Summary of the method: as §1

ETV2 = molecular target: T4, ETV2 (Homo sapiens, UniProt O00321 1-342); conditions: protein: recombinant; tags: N-terminal GST; dsDNA, one strand shown
T4 sequence: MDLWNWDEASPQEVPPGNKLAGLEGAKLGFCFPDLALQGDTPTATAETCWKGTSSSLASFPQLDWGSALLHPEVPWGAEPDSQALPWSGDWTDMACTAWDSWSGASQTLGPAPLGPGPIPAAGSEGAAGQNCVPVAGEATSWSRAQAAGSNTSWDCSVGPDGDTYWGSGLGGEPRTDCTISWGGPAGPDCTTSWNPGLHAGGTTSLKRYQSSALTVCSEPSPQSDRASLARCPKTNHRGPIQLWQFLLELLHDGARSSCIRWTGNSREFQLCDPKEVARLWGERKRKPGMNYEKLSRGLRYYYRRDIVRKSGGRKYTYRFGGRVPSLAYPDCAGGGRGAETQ
Summary of the method: as §1

ELF3 = molecular target: T5, ELF3 (Homo sapiens, UniProt P78545 1-371); conditions: protein: recombinant; tags: N-terminal GST; dsDNA, one strand shown
T5 sequence: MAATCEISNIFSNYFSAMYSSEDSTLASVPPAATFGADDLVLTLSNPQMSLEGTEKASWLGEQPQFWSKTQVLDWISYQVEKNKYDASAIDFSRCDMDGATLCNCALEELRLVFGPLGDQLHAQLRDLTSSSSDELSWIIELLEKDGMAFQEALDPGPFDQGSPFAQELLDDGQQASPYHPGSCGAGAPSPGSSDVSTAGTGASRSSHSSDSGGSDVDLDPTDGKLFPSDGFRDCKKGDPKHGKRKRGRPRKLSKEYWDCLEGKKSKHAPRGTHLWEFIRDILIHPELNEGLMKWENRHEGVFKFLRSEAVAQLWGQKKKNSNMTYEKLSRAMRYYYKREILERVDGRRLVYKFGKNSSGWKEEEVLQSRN
Summary of the method: as §1

ETV1 = ETV1 (Homo sapiens, UniProt P50549 1-477); conditions: protein: recombinant; tags: N-terminal GST; dsDNA, one strand shown
Summary of the method: as §1

ETV3L = molecular target: T6, ETV3L (Homo sapiens, UniProt Q6ZN32 1-361); conditions: protein: recombinant; tags: N-terminal GST; dsDNA, one strand shown
T6 sequence: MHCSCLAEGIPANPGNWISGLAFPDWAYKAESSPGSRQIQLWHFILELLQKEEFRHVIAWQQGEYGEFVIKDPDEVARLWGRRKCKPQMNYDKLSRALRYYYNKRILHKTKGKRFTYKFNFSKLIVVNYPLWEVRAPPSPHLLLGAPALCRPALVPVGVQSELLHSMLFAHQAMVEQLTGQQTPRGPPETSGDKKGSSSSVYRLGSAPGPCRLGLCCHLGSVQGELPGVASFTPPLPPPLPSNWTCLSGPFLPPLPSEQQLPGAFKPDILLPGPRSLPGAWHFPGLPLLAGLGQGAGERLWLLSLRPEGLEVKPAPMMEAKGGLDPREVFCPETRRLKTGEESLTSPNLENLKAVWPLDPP
Summary of the method: as §1

ETS2 = molecular target: T7, ETS2 (Homo sapiens, UniProt P15036 1-469); conditions: protein: recombinant; tags: N-terminal GST; dsDNA, one strand shown
T7 sequence: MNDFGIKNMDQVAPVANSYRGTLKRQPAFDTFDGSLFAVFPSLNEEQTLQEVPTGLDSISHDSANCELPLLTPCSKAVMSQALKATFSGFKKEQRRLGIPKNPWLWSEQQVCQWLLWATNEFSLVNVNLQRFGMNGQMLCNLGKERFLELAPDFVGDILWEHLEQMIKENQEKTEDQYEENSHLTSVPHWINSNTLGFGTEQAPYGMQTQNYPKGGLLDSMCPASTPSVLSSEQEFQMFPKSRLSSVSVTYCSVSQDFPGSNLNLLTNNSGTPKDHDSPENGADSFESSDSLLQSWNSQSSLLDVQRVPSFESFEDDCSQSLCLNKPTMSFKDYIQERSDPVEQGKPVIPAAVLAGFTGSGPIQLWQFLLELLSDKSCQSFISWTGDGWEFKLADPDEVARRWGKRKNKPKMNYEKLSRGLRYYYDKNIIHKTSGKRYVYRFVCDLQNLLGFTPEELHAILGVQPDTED
Summary of the method: as §1

SPDEF = molecular target: T8, SPDEF (Homo sapiens, UniProt O95238 1-335); conditions: protein: recombinant; tags: N-terminal GST; dsDNA, one strand shown
T8 sequence: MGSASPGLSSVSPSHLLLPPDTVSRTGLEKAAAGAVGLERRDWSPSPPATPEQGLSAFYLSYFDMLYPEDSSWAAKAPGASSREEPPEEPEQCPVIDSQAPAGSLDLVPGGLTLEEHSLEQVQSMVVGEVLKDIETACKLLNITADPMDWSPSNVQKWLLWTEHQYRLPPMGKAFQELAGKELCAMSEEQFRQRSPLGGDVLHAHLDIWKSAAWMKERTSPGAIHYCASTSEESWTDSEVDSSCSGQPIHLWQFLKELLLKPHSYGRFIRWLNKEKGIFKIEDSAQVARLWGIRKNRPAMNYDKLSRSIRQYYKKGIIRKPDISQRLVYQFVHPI
Summary of the method: as §1

ETV7 = molecular target: T9, ETV7 (Homo sapiens, UniProt Q9Y603 1-341); conditions: protein: recombinant; tags: N-terminal GST; dsDNA, one strand shown
T9 sequence: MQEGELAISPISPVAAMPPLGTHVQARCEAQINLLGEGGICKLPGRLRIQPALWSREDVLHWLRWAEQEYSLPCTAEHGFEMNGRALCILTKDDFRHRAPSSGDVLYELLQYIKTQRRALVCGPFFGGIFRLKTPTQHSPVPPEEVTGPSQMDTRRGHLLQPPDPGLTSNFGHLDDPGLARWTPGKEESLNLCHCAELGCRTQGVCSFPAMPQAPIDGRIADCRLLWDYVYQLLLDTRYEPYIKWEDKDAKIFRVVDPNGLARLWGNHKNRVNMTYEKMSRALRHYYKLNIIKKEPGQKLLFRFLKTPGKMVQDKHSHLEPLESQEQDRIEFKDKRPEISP
Summary of the method: as §1

ELF5 = molecular target: T10, ELF5 (Homo sapiens, UniProt Q9UKW6-2 1-255); conditions: protein: recombinant; tags: N-terminal GST; dsDNA, one strand shown
T10 sequence: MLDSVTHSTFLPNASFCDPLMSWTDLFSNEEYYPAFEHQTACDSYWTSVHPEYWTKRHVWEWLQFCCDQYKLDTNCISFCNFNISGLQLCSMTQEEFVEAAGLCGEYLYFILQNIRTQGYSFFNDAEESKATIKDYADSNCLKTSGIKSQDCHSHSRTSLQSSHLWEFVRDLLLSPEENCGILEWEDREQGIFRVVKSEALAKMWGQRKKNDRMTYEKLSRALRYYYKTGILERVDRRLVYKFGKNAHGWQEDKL
Summary of the method: as §1

ETV3 = molecular target: T11, ETV3 (Homo sapiens, UniProt P41162-2 1-143); conditions: protein: recombinant; tags: N-terminal GST; dsDNA, one strand shown
T11 sequence: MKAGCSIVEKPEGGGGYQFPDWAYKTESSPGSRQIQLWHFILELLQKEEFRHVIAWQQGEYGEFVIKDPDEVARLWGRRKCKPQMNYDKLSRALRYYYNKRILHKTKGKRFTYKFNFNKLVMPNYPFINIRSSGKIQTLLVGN
Summary of the method: as §1

ETV6 = ETV6 (Homo sapiens, UniProt P41212 1-452); conditions: protein: recombinant; tags: N-terminal GST; dsDNA, one strand shown
Summary of the method: as §1

Sequence of ETV6 (P41212 whole entry): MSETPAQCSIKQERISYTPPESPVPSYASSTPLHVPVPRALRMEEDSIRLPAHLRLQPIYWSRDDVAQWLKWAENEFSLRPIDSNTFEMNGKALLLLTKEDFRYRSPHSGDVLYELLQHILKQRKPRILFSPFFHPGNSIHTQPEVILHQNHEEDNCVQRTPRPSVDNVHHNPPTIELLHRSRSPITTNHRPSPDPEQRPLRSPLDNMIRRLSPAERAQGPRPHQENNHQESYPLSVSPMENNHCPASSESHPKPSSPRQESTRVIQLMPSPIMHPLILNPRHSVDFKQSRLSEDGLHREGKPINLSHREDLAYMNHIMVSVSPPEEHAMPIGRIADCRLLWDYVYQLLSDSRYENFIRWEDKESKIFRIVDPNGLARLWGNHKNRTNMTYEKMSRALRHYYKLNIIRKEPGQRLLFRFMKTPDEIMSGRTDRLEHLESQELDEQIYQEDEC
Sequence of ELF4 (Q99607 whole entry): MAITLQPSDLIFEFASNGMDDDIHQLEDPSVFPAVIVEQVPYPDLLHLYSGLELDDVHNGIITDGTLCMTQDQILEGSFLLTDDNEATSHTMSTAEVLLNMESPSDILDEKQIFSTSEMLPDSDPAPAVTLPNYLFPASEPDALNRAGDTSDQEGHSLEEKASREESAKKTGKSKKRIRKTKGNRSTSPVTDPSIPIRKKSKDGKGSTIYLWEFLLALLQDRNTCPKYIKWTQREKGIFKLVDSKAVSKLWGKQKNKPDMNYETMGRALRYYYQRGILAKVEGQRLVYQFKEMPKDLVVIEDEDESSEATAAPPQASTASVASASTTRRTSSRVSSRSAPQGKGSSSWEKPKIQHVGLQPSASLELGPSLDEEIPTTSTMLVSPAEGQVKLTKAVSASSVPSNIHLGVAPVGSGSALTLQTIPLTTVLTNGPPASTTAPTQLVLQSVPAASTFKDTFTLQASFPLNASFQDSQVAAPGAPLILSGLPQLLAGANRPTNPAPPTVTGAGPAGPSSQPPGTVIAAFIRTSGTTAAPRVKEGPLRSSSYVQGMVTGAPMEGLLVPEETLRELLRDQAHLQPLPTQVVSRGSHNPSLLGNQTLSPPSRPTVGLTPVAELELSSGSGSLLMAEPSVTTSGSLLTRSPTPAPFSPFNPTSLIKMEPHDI
Sequence of ETV5 (P41161 whole entry): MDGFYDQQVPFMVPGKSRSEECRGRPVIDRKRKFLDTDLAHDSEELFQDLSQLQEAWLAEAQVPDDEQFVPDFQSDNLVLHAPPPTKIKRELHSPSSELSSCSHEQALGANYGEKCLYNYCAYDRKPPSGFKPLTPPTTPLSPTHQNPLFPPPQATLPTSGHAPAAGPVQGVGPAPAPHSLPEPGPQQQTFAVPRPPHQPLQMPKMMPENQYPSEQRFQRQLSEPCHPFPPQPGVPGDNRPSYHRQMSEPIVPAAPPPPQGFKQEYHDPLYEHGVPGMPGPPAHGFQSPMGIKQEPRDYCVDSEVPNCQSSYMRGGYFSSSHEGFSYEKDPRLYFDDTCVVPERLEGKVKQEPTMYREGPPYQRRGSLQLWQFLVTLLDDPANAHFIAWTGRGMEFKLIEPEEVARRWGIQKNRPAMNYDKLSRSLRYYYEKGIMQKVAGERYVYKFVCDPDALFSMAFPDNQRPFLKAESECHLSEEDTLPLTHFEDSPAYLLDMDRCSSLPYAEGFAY
Sequence of HSF1 (Q00613 whole entry): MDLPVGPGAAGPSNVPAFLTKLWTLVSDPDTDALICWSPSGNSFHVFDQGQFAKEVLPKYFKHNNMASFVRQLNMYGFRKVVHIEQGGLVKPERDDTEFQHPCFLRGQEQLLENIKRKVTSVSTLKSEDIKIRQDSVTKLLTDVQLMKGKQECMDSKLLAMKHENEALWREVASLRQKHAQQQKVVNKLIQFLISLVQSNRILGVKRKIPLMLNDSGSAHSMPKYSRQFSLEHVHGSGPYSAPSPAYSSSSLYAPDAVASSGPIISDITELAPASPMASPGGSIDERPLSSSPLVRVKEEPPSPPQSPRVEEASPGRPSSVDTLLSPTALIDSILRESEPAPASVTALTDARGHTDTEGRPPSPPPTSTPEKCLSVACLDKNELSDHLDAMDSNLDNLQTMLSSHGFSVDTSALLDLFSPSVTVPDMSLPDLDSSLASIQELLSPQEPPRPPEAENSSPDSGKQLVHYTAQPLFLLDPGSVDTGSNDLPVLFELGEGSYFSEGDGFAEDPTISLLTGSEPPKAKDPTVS
Sequence of ETV1 (P50549 whole entry): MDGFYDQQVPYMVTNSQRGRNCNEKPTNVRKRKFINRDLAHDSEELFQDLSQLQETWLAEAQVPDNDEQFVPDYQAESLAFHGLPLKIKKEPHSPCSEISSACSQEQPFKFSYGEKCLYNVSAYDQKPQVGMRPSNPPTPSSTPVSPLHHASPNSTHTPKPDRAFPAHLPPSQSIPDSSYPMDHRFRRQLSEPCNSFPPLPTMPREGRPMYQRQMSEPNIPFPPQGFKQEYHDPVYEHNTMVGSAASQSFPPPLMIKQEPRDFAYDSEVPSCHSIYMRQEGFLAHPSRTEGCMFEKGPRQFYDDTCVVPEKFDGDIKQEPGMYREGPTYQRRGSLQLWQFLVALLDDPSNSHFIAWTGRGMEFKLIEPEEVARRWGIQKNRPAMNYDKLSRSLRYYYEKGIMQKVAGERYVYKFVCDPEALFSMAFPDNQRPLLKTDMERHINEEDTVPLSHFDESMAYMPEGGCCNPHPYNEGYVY

## CCTGGG
FEV
  binding signal: 1.05 fold enrichment (6-mer frequency, TF over GST control)
ETV5
  binding signal: 1.05 fold enrichment (6-mer frequency, TF over GST control)
HSF1
  binding signal: 1.01 fold enrichment (6-mer frequency, TF over GST control)
SPIC
  binding signal: 1.05 fold enrichment (6-mer frequency, TF over GST control)
ELF4
  binding signal: 1.09 fold enrichment (6-mer frequency, TF over GST control)
ELK4
  binding signal: 1.08 fold enrichment (6-mer frequency, TF over GST control)
ETV2
  binding signal: 1.29 fold enrichment (6-mer frequency, TF over GST control)
ELF3
  binding signal: 1.06 fold enrichment (6-mer frequency, TF over GST control)
ETV1
  binding signal: 1.16 fold enrichment (6-mer frequency, TF over GST control)
ETV3L
  binding signal: 1.22 fold enrichment (6-mer frequency, TF over GST control)
ETS2
  binding signal: 1.14 fold enrichment (6-mer frequency, TF over GST control)
SPDEF
  binding signal: 1.11 fold enrichment (6-mer frequency, TF over GST control)
ETV7
  binding signal: 1.39 fold enrichment (6-mer frequency, TF over GST control)
ELF5
  binding signal: 1.17 fold enrichment (6-mer frequency, TF over GST control)
ETV3
  binding signal: 1.08 fold enrichment (6-mer frequency, TF over GST control)
ETV6
  binding signal: 1.1 fold enrichment (6-mer frequency, TF over GST control)
